# From PubChem BioAssay AID588342 (National Center for Advancing Translational Sciences (NCATS), 2011)
# The whole screen tested about 360,000 compounds, of which about 25,000 (6.9%) were called active. Not shown: some 9% with an inconclusive outcome. The call rests on the fitted dose curve; in most records, active means well fitted inhibition curve with a large enough effect; inconclusive means small, poorly fitted or top-dose-only effect; inactive means flat fitted curve, though single readings scatter. For the sample, actives were picked, then their nearest neighbours and some compounds at random.
# Target: Luciferin 4-monooxygenase (Photinus pyralis) (UniProt P08659)
# Test: qHTS profiling assay for firefly luciferase inhibitor/activator using purifed enzyme and Km concentrations of substrates (counterscreen for miR-21 project); further: nearly all actives have a fitted effect of over 55% in size;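 on activity change, negative = inhibition: plate controls were vehicle for no effect and reference inhibitor for full effect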
# Conditions: purified FLuc, luminescence inhibition; series mostly up to 57.5 µM; activity change, negative = inhibition: at the top concentration
# In short: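 Biochemical qHTS of compounds, final roughly 60 µM downward over six points, against 10 nM purified firefly luciferase using Km concentrations of substrates (10 uM D-luciferin, 10 uM ATP) in Tris acetate pH 7.5 buffer; luminescence output.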
# Potency means the concentration at half of the fitted maximal effect.
# Chain of Luciferin 4-monooxygenase (Photinus pyralis) (P08659 whole entry, looked up): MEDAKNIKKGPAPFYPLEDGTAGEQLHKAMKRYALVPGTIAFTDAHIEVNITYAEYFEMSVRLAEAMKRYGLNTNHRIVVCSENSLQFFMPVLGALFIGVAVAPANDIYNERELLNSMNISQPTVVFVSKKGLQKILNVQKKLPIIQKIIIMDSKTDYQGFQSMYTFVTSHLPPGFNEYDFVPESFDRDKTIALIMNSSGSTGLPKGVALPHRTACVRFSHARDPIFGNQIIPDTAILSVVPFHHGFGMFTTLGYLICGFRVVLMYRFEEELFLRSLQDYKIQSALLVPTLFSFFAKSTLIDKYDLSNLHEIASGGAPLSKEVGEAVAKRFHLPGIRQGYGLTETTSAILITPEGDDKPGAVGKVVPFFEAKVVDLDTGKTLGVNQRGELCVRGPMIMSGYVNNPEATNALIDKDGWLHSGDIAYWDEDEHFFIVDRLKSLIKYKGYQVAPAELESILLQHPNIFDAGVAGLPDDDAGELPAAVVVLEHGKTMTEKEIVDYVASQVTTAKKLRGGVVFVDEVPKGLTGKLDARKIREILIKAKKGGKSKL
SMILES,"activity change, negative = inhibition",Potency
CCOc1ccccc1CNC(=O)c1ccc(-n2c(C)cc3c2CCC(C)C3)cc1 (configuration not stated),4.62% (inactive),
Cn1c(=O)c2sccc2n2c(CCC(=O)NCc3ccccc3Cl)nnc12,-5.43% (inactive),
CC(=O)c1ccc(N2CCN(c3nc4c(S(=O)(=O)c5ccccc5)nnn4c4ccc(Cl)cc34)CC2)cc1,1.59% (inactive),
Cc1cc(=O)[nH]c(N/N=C/c2ccc3c(c2)OCCO3)n1,,10.7 µM (active)
CCn1nc(C(=O)Nc2ccc(N3CCOCC3)cc2)c2ccccc2c1=O,-3.82% (inactive),
Cc1ccc(C2c3[nH]c4ccccc4c3CCN2C(=O)c2cccc(C)c2)cc1 (configuration not stated),-0.203% (inactive),
N=c1oc2ccccc2cc1C(=O)NCc1ccccc1,,9.53 µM (active)
CC(=O)c1sc(N)nc1C,2.76% (inactive),
CCCc1ccc(OCC(O)CN2CCN(CCO)CC2)cc1 (configuration not stated),-1.45% (inactive),
Cc1cc(C(C)(C)C)n2nc(C)c(-c3ccccc3)c2n1,-0.621% (inactive),
COc1cccc(NC(=O)NCCN2CCCCC2)c1,-1.18% (inactive),
CC1CCN(C(=O)COC(=O)CCC(=O)c2cccs2)CC1,-5.08% (inactive),
COc1ccc(NS(=O)(=O)c2cc(NC(=O)/C=C/c3cc(OC)c(OC)c(OC)c3)ccc2N2CCCCC2)cc1,-2% (inactive),
COc1ccccc1NC(=O)c1oc2ccccc2c1NC(=O)C(C)C,-2.09% (inactive),
COc1ccc(C(=O)Nc2ccc3c(c2)OCO3)cc1OC,,10.7 µM (active)
O=C(NC1CC1)c1cccc(Br)c1,0.544% (inactive),
CC1=C(C(=O)Nc2ccccc2)C(c2cccs2)C(C#N)=C(SCC#N)N1 (configuration not stated),3.23% (inactive),
O=S(=O)(NCC(c1ccccc1)N1CCc2ccccc21)c1ccccc1 (configuration not stated),-6.21% (inactive),
O=C(Nc1cccc([N+](=O)[O-])c1)c1ccc2c(c1)OCO2,,19 µM (active)
O=C(NNC(=O)c1cccc(S(=O)(=O)Nc2ccc(Cl)cc2)c1)c1ccc(=O)[nH]c1,-0.376% (inactive),
O=C(CSc1nnc(-c2ccncc2)n1-c1ccc(Cl)cc1)Nc1ccc(C(=O)O)cc1,-4.75% (inactive),
CCC[C@H]1CCCC/C=C\CCCC(=O)OCCN1C(=O)OC(C)(C)C,1.02% (inactive),
CNCC(O)CN1CCN(c2ccccc2OC)CC1 (configuration not stated),-0.912% (inactive),
COC(=O)CSc1nnc(-c2cccnc2)o1,4.39% (inactive),
Cc1c(Cl)cccc1NC(=O)Cn1cc(C(=O)c2cccs2)c2ccccc21,0.0254% (inactive),
CC(=O)c1ccc(OCCN2CCOCC2)cc1,5.68% (inactive),

SMILES,"activity change, negative = inhibition",Potency
O=C(NCCCO)c1nn(-c2ccc(Cl)cc2)nc1CO,-18.3% (inactive),
COC(=O)c1c(NC(=O)C(C)Oc2ccc(Cl)c(C)c2)sc(C)c1C (configuration not stated),5.37% (inactive),
Cc1cc(/C=C(/C#N)C(=O)Nc2ccc(Cl)cc2)c(C)n1-c1cccnc1,-4.13% (inactive),
Cc1[nH]c2ccccc2c1/C=N\NC(=O)Cn1nnc(-c2ccccc2)n1,-1.23% (inactive),
CCc1ccc(CNC(=O)c2cc3cc4ccc(OC)cc4nc3o2)cc1,-1.47% (inactive),
CSc1ncc(C(=O)Nc2ccc(C)cc2C)c(C)n1,-0.488% (inactive),
COc1ccc(S(=O)(=O)NCc2cccn2Cc2cccc(C)c2)cc1Cl,-8.6% (inactive),
CCCS(=O)(=O)c1c(Nc2ccccc2C)sc(C(=O)c2ccccc2)c1N,1.11% (inactive),
Cc1ccc(S(=O)(=O)CC(=O)Nc2sc(C)c(C)c2C(N)=O)cc1,12% (inactive),
O=C1C2C3C=CC(C3)C2C(=O)N1c1ccc(-c2nc3ccccc3c(=O)o2)cc1 (configuration not stated),,9.53 µM (active)
CCOC(=O)c1ccccc1NC(=O)c1sc2nc(-c3ccc(F)cc3)cn2c1C,-4.15% (inactive),
O=C(CCn1c(=O)c2sccc2n(Cc2ccc(F)cc2)c1=O)NCc1ccc2c(c1)OCO2,-1.27% (inactive),
COc1cccc2cc(C(=O)N(C)C)c(=O)oc12,4.57% (inactive),
Oc1ccc(Br)cc1/C=N/Nc1ccccn1,,8.49 µM (active)
CN(CC(=O)Nc1cccc(F)c1)C(=O)CC1CCCC1,3.45% (inactive),
Cc1ccc2cc(/C=N/NC(=O)[C@@H]3CCCN3)c(Cl)nc2c1,-3.8% (inactive),
COc1cccc(CNC(=O)C2CCC(CNS(=O)(=O)c3cccs3)CC2)c1 (configuration not stated),-0.944% (inactive),
CCOC(=O)Cn1c(=O)n(-c2ccccc2OC)c2nc(-c3cccc(F)c3)nc(C(N)=O)c21,-8.14% (inactive),
CCc1ccc(NC(=O)c2cnc3c(-c4ccccc4)c(C)nn3c2C)cc1,-4.43% (inactive),
CCOc1ccc2nc(NC(=O)CSc3nc4c(c(=O)n(C)c(=O)n4C)n3CC)sc2c1,-20.8% (inactive),
Cc1ccc2nc(COc3cccc(NC(=O)c4ccccc4Cl)c3)cc(=O)n2c1,,10.7 µM (active)
CCOC(=O)CNC(=O)c1nn(-c2cccc(OC)c2)c(=O)c2ccccc12,-18.1% (inactive),
Cc1ccc(CN2CCCn3nc(C(=O)NCc4ccccc4Cl)cc3C2=O)cc1,-10.7% (inactive),
O=C1NC(c2ccncc2)Nc2sc3c(c21)CCCC3 (configuration not stated),,21.3 µM (active)
COC(=O)CNS(=O)(=O)c1ccc(Cc2ccc(S(=O)(=O)NCC(=O)OC)cc2)cc1,,3.79 µM (active)
CC(=O)N1CCCc2cc(S(=O)(=O)N3CCC(C(=O)NC4CCCCC4)CC3)ccc21,-3.81% (inactive),
